The values that follow come from PubChem BioAssay.

Experiment [1] can be described thus: growth inhibition of DIPG glioma cells, dose response, cell-based, SU-DIPG-XIII, MIPE5.0, CellTiter-Glo, qHTS (AID 1347064; cut-off not given, nearly all actives have AC50 up to about 23 µM;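 for AC50: cells exposed to compound for 48 hours before the viability read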). The conditions noted are these: SU-DIPG-XIII viability, CellTiter-Glo ATP luminescence. (Cellular ATP, detected with luciferase, serves as a proxy for viable cell number.)
Experiment [2] can be described thus: SU-DIPG-XXV glioma cell viability, MIPE5.0 library, qHTS (AID 1347068; cut-off not given, nearly all actives have IC50 up to about 30 µM). A general note: Quantitative high-throughput screening tests each substance at several concentrations.
The nature of experiment [3]: sensitizers of A549 cells to miR-34 induction, primary screen, imaging, A549 dox-inducible miR-34, nuclei and caspase counts (AID 1347080;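 active = compounds whose cell count with miR-34 switched on is under 0.7 times the count with it off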). The conditions noted are these: A549 miR-34 inducible, Hoechst nuclei count, 48 h.
Experiment [4] is described as follows: survival rescue of mitochondrial mutant cells in low glucose, primary screen, MELAS cybrids, Rieske KO mouse fibroblasts, CellTiter-Glo (AID 1508586;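 active = mean z-score across replicates of 1.96 or higher in either the MELAS or the Rieske mutant cell line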;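 note: z relative to plate mean and SD of compound and empty wells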).
A short description of experiment [5]: viability loss in pontine glioma line – cell-based, SU-DIPG-XXV, MIPE5.0, CellTiter-Glo, qHTS, dose response (AID 1347065; cut-off not given, nearly all actives have AC50 up to about 26 µM;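 note: cells exposed to compound for 48 hours before ATP readout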). To be noted: CellTiter-Glo ATP luminescence.
The nature of experiment [6]: JHH-DIPG-1 glioma cell viability, MIPE5.0 library, CellTiter-Glo luminescence, qHTS (AID 1347067; cut-off not given, nearly all actives have AC50 up to about 26 µM;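 note: cells exposed to compound for 48 hours before readout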). To be noted: JHH-DIPG-1 glioma viability, CellTiter-Glo ATP luminescence.
A short description of experiment [7]: SU-DIPG-VI glioma cell viability, MIPE4.0 library, CellTiter-Glo luminescence, qHTS (AID 1347066; cut-off not given, nearly all actives have AC50 up to about 30 µM;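 note: cells exposed to compound for 48 hours before readout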). The conditions noted are these: CellTiter-Glo ATP luminescence.
Experiment [8] is described as follows: modifiers of HSF1 nuclear foci, imaging, Selleck Cancer Library (AID 1347162; in the data active = plate-normalised HSF1 focus index below about 0.46). To be noted: human cells, at 10 µM; SSMD: measured here: HSF1 foci SSMD mean; cell count: measured here: cell number; plate-normalised HSF1 focus index: stronger effect = lower value.
Experiment [9] in a line: ovarian cancer cell viability with rucaparib, profiling panel, oncology-focused library, rucaparib conditional (AID 1508598). The conditions noted are these: patient-derived ovarian cancer cells, CellTiter-Glo viability, 144 h, stronger effect = lower value.
Where [10] appears, read: stronger effect = lower value, cell number ratio, induced over uninduced.
Setting [11] is: measured here: relative caspase fold change +Dox/-Dox.
Setting [12] is: measured here: total cells with miR-34 induction, stronger effect = lower value.
The mark [13] stands for this setting: measured here: total cells without miR-34 induction.
Where [14] appears, read: MELAS cybrid survival, CellTiter-Glo 48 h, stronger effect = higher value.
Where [15] appears, read: Rieske KO mouse fibroblast survival, CellTiter-Glo 72 h.

Results filed as inconclusive are left out. Active and inactive are the calls of the source.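 Rule for the calls, unless noted: active = normalized viability below 100% at a tested concentration; inactive = the rest.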

With `Cc1cc(C)c2c(c1)[C@@H](N(Cc1cc(C(F)(F)F)cc(C(F)(F)F)c1)c1nnn(C)n1)CCCN2CC1CCC(C(=O)O)CC1` (stereo not given in full), the AC50 (as a rule, the midpoint of the concentration-response curve, whichever way the signal moves) in experiment [1] is 20.9 µM (active). For the same molecule, the molecule was classed as inactive in experiment [2]. The fold change in experiment [3] (setting [10]) is 0.938 (inactive); in experiment [3] (setting [11]) it was 0.636. Further, the cell count in experiment [3] (setting [12]) came to 6920; in experiment [3] (setting [13]), 7380. For the same molecule, the results for the z-score in experiment [4] (setting [14]) and in [4] (setting [15]) were -0.009 (inactive) and -0.0411, respectively.
On to `CC(C)[C@@H](CS(=O)(=O)C(C)C)N1C(=O)[C@@](C)(CC(=O)O)C[C@H](c2cccc(Cl)c2)[C@H]1c1ccc(Cl)cc1`, for which the AC50 in [5] is 18.6 µM (active); in experiment [6] it was 23.5 µM (active).
The corresponding values for `CN1CCN(C(=O)c2ccc3cc(CCNc4ncnc5ccc(C#N)cc45)ccc3c2)CC1` are 23.5 µM (active) and 20.9 µM (active).
Turning to `OCCOc1ccc(/C(=C(/CCCl)c2ccccc2)c2ccccc2)cc1`, the call in experiment [1] and in [2] was inactive.
Turning to `COC(=O)/C=C/C(=O)N(O)CCCCNCc1ccc(COC(=O)Nc2cccc3ccccc23)cc1`, the AC50 in [5] was 20.9 µM (active); in experiment [6], 18.6 µM (active).
For `O=C(Nc1cnccc1Cl)N1CCN(Cc2ccc3c(c2)OC(F)(F)O3)CC1`, the molecule was classed as inactive in experiment [1] and in [2].
In the case of `Cc1cc(/C=c2/sc3nc4ccccc4n3c2=O)c(C)n1-c1ccccc1`, the AC50 in experiment [5] was 20.9 µM (active). Besides, the outcome in [7], in experiment [6] and in experiment [2] was inactive. In experiment [8], this molecule came in with an SSMD of 3.08. For the same molecule, the cell count in experiment [8] came out at 7030. Moreover, the plate-normalised HSF1 focus index in [8] was 1.18 (inactive).
In the case of `CCc1cc(/C(C)=N/OCc2ccc(C3CCCCC3)c(C(F)(F)F)c2)ccc1CN1CC(C(=O)O)C1`, in experiment [5], the AC50 is 18.6 µM (active). Further, in experiment [7], the molecule was classed as inactive.
On to `Cc1nn(Cc2ccccc2Cl)c(C)c1CN(C)CC(O)COc1ccc(Cl)cc1` (stereo not given), for which the AC50 in [5] was 20.9 µM (active); in experiment [6] it was 23.5 µM (active).
For `CN(C)CCNC(=O)NC[C@H]1CC[C@@H]2[C@H](O1)c1cc(C(F)(F)F)ccc1N[C@H]2c1ccccc1`, the AC50 in experiment [5] is 0.186 µM (active).
Take `C#Cc1cccc(Nc2ncnc3cc4c(cc23)OCCOCCOCCO4)c1`: the molecule was called inactive in experiment [1]. Moreover, the fold change was 1.01 (inactive) in [3] (setting [10]) and 0.44 in experiment [3] (setting [11]). The cell count was found to be 7300 in experiment [3] (setting [12]) and 7200 in experiment [3] (setting [13]). Besides, the values for the z-score in experiment [4] (setting [14]) and in experiment [4] (setting [15]) were 0.219 (inactive) and 0.164, respectively.
For the molecule `CCc1cc(Nc2nccc(-c3c(-c4ccc(OC)c(C(=O)Nc5c(F)cccc5F)c4)nc4ccccn34)n2)c(OC)cc1N1CCC(N2CCN(S(C)(=O)=O)CC2)CC1`, in experiment [1], the AC50 was 5.25 µM (active). In experiment [2], the outcome was inactive. Besides, the fold change was 0.946 (inactive) in experiment [3] (setting [10]) and 1.23 in experiment [3] (setting [11]). Further, the cell count in [3] (setting [12]) came to 6190; in [3] (setting [13]), 6540; in experiment [8], 6760. In [8], this molecule yielded an SSMD of 2.41. For the same molecule, the plate-normalised HSF1 focus index in [8] was 1.12 (inactive). The z-score in experiment [4] (setting [14]) is 0.319 (inactive); in experiment [4] (setting [15]), 0.793. For the same molecule, the viability (in general, a read-out of living cells in per cent, often relative to untreated cells) in [9] (at 0.000305 µM, OCI-C5x cells, with rucaparib 10 µM, 100% = cells with rucaparib alone) was 118% (inactive); in experiment [9] (at 0.000305 µM, OCI-C5x cells, without rucaparib), 127% (inactive); in experiment [9] (at 0.000305 µM, OCI-P5x cells, with rucaparib 20 µM, 100% = cells with rucaparib alone), 97.3% (active); in [9] (at 0.000305 µM, OCI-P5x cells, without rucaparib) it was 105% (inactive); in experiment [9] (at 0.00122 µM, OCI-C5x cells, with rucaparib 10 µM, 100% = cells with rucaparib alone), 112% (inactive); in experiment [9] (at 0.00122 µM, OCI-C5x cells, without rucaparib), 120% (inactive). Besides, the viability in [9] (at 0.00122 µM, OCI-P5x cells, with rucaparib 20 µM, 100% = cells with rucaparib alone) is 99.8% (active); in experiment [9] (at 0.00122 µM, OCI-P5x cells, without rucaparib), 104% (inactive); in experiment [9] (at 0.00488 µM, OCI-C5x cells, with rucaparib 10 µM, 100% = cells with rucaparib alone) it was 116% (inactive); in [9] (at 0.00488 µM, OCI-C5x cells, without rucaparib) it was 121% (inactive); in [9] (at 0.00488 µM, OCI-P5x cells, with rucaparib 20 µM, 100% = cells with rucaparib alone), 98.3% (active); in [9] (at 0.00488 µM, OCI-P5x cells, without rucaparib), 98.5% (active). For the same molecule, the viability in experiment [9] (at 0.0195 µM, OCI-C5x cells, with rucaparib 10 µM, 100% = cells with rucaparib alone) is 112% (inactive); in experiment [9] (at 0.0195 µM, OCI-C5x cells, without rucaparib), 119% (inactive); in experiment [9] (at 0.0195 µM, OCI-P5x cells, with rucaparib 20 µM, 100% = cells with rucaparib alone) it was 102% (inactive); in [9] (at 0.0195 µM, OCI-P5x cells, without rucaparib), 103% (inactive); in experiment [9] (at 0.0781 µM, OCI-C5x cells, with rucaparib 10 µM, 100% = cells with rucaparib alone), 122% (inactive); in experiment [9] (at 0.0781 µM, OCI-C5x cells, without rucaparib), 132% (inactive). The viability in experiment [9] (at 0.0781 µM, OCI-P5x cells, with rucaparib 20 µM, 100% = cells with rucaparib alone) was 93.1% (active); in [9] (at 0.0781 µM, OCI-P5x cells, without rucaparib) it was 100% (inactive); in experiment [9] (at 0.313 µM, OCI-C5x cells, with rucaparib 10 µM, 100% = cells with rucaparib alone), 174% (inactive); in [9] (at 0.313 µM, OCI-C5x cells, without rucaparib), 152% (inactive); in experiment [9] (at 0.313 µM, OCI-P5x cells, with rucaparib 20 µM, 100% = cells with rucaparib alone) it was 103% (inactive); in experiment [9] (at 0.313 µM, OCI-P5x cells, without rucaparib) it was 103% (inactive). The viability in experiment [9] (at 1.25 µM, OCI-C5x cells, with rucaparib 10 µM, 100% = cells with rucaparib alone) was 178% (inactive); in experiment [9] (at 1.25 µM, OCI-C5x cells, without rucaparib), 174% (inactive); in [9] (at 1.25 µM, OCI-P5x cells, with rucaparib 20 µM, 100% = cells with rucaparib alone) it was 97.9% (active); in experiment [9] (at 1.25 µM, OCI-P5x cells, without rucaparib), 88.3% (active); in experiment [9] (at 5 µM, OCI-C5x cells, with rucaparib 10 µM, 100% = cells with rucaparib alone), 176% (inactive); in experiment [9] (at 5 µM, OCI-C5x cells, without rucaparib), 196% (inactive). The viability in experiment [9] (at 5 µM, OCI-P5x cells, with rucaparib 20 µM, 100% = cells with rucaparib alone) was 92.9% (active); in [9] (at 5 µM, OCI-P5x cells, without rucaparib), 90.5% (active).
